Where “and” joins values, the source holds several entries; their conditions need not be identical. Identical values can stand only once. Records with an inconclusive call do not appear. Where a call stands in place of a potency, no number is given. A number with no mark means an inactive call. Calls of active or inactive are those of the source. Calls come from the whole dose curve; as a rule, active = well fitted cell-killing curve with a large enough effect; inconclusive = small, poorly fitted or top-dose-only effect, or effect the other way; inactive = no such curve, though single readings can be large or run the other way.
Test: Viability qHTS for spleen associated tyrosine kinase inhibitor (SYKi) naive MV4-11 cells (AID 1963823); note: nearly all actives have a fitted effect of over 40% in size
Conditions: MV4-11 AML viability, CellTiter-Glo luminescence, 72 h; series mostly up to 45 µM
Outline: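 Viability of MV4-11 AML cells lacking prior SYK inhibitor exposure is scored by CellTiter-Glo luminescence following 72 hr compound incubation at 37 C, 5% CO2, seeded at 500 cells per well.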
Potency is the fitted concentration of half-maximal effect.

| SMILES | Potency | viability (% of control) |
| --- | --- | --- |
| O=C(CCCl)NCCc1ccccc1 | inactive | – |
| NC1=N[C@@]2(c3cc(NC(=O)c4ccc(F)cn4)ccc3F)COC[C@H]2CS1 | inactive | – |
| C[C@H]1[C@H]2CC[C@H]3[C@@H]4CC=C5C[C@@H](N(C)C)CC[C@]5(C)[C@H]4CC[C@]23CN1C | inactive | – |
| CC(=O)Nc1ccc(CC(=O)O)cc1 | inactive | – |
| O=C(CCl)Nc1cccc(NC2=NS(=O)(=O)c3ccccc32)c1 | 2630 nM (active) | – |
| FC(F)(F)c1ccc(CNc2ccc(Cc3c[nH]c4ncccc34)cn2)cc1 | 259 nM (active) and 116 nM (active) | – |
| COc1cc2c(cc1OC)CN(CCc1ccc(-n3nnc(-c4cc(OC)c(OC)cc4NC(=O)c4cc(=O)c5ccccc5o4)n3)cc1)CC2 | – | 79.1% [at 0.588 µM] |
| OC[C@H]1O[C@@H](S[C@@H]2O[C@H](CO)[C@H](O)[C@H](n3cc(-c4cccc(F)c4)nn3)[C@H]2O)[C@H](O)[C@@H](n2cc(-c3cccc(F)c3)nn2)[C@H]1O | inactive | – |
| NC(=O)c1nc(F)c[nH]c1=O | inactive | – |
| CCN(CC)C(=O)/C(C#N)=C/c1cc(O)c(O)c([N+](=O)[O-])c1 | inactive | – |
| COc1ccc(/C(C)=C/C(=O)O)c(OC)c1 | inactive | – |
| NCCCC[C@H](N[C@@H](CCc1ccccc1)C(=O)O)C(=O)N1CCC[C@H]1C(=O)O | inactive | – |
| Cc1ccc(C(=O)Nc2ccc(CN3CCN(C)CC3)c(C(F)(F)F)c2)cc1C#Cc1cnc2[nH]ncc2c1 | inactive | – |
| Cc1cc(C)cc(NC(=O)Cc2ccc(OC(C)(C)C(=O)O)cc2)c1 | inactive | – |
| CCN(c1cc(C#CCN2CCOCC2)cc(C(=O)NCc2c(C)cc(C)[nH]c2=O)c1C)C1CCC(N(C)CCOC)CC1 (stereo not given) | inactive | – |
| CC[C@]1(O)CC2CN(CCc3c([nH]c4ccccc34)[C@@](C(=O)OC)(c3cc4c(cc3OC)N(C)[C@H]3[C@@](O)(C(=O)OC)[C@H](OC(C)=O)[C@]5(CC)C=CCN6CC[C@]43[C@@H]65)C2)C1 (stereo not given in full) | 33.2 nM (active) | – |
| O=C(Nc1ccnc(NC(=O)C2CC2)c1)c1c(Cl)cccc1Cl | 5170 nM (active) | – |
| CC1(C)S[C@H]2[C@H](NC(=O)[C@@H](N)c3ccc(O)cc3)C(=O)N2[C@H]1C(=O)O | inactive | – |

| SMILES | Potency | viability (% of control) |
| --- | --- | --- |
| CC(=O)Oc1cccc(O)c1 | inactive | – |
| CC[C@@H](C)Nc1cc(C(=O)NC2CC3CCC(C2)N3c2ccc(C(=O)C3CC3)cn2)c(C)cc1C(N)=O (stereo not given in full) | 41.7 nM (active) | – |
| CC1=C(/C=C/C(C)=C/C=C/C(C)=C/C(=O)O)C(C)(C)CCC1 | 668 nM (active) and 132 nM (active) | – |
| [2H]C([2H])([2H])C(O)([C@@H](C)/C=C/[C@@H](C)[C@H]1CC[C@H]2/C(=C/C=C3C[C@@H](O)C[C@H](O)C3)CCC[C@]12C)C([2H])([2H])[2H] | 10.5 nM (active) | – |
| CC(/C=C/[C@@H]1C[C@]1(C)c1ccc2c(c1)C(C)(C)CCC2(C)C)=C\C(=O)O | 66.1 nM (active) | – |
| Cc1c(F)cc(C(=O)NC2CC2)cc1-c1ccc(C(=O)NCC(C)(C)C)cn1 | 164 nM (active) | – |
| CC1=C(C(=O)O)N2C(=O)[C@@H](NC(=O)[C@H](N)c3ccc(O)cc3)[C@H]2SC1 | inactive | – |
| CN1CCN(C(=O)c2ccc(-c3ccc4c(C=O)c(O)ccc4c3)s2)CC1 | 16600 nM (active) | – |
| NC(=O)NNc1ccccc1 | inactive | – |
| O=C(O)CNC(=O)c1nc(Cl)c2ccccc2c1O | inactive | – |
| CN(C)C/C=C/C(=O)Nc1cccc(C(=O)Nc2cccc(Nc3ncc(Cl)c(-c4c[nH]c5ccccc45)n3)c2)c1 | inactive | – |
| CCCC1(CCC)CCC2(CCN(CCCN(CC)CC)C2)CC1 | 2350 nM (active) | – |
| CCOC(=O)c1cc(=O)c2c(OCC(COc3cccc4oc(C(=O)OCC)cc(=O)c34)OC(=O)[C@@H](N)CCCCN)cccc2o1 | inactive | – |
| NCC[C@H](O)C(=O)N[C@@H]1C[C@H](N)[C@@H](O[C@H]2O[C@H](CN)[C@@H](O)[C@H](O)[C@@H]2O)[C@H](O)[C@@H]1O[C@H]1O[C@H](CO)[C@@H](O)[C@H](N)[C@@H]1O | – | 113% [at 0.588 µM] |
| O=S1(=O)OC(c2ccc(O)cc2)(c2ccc(O)cc2)c2ccccc21 | inactive | – |
| CNCCn1c(=O)c2cc(OC)c(OC)cc2c2cnc3cc4c(cc3c21)OCO4 | 15.2 nM (active) | – |
| CCC(CC)CC1(C(=O)Nc2ccccc2SC(=O)C(C)C)CCCCC1 | inactive | – |

— PubChem BioAssay (NCATS)
